Consider 14 molecules from PubChem BioAssay (NCATS).

Test [1] has as its target Androgen receptor (Homo sapiens) (UniProt P10275). The test is described as follows: qHTS assay for small molecule agonists of androgen receptor signaling (AID 588515; active = well fitted curve in the direction sought with a large enough effect in the signal ratio, with a control signal flat; the % refers to the signal ratio; note: % is set by controls: 0 for no effect and ±100 for the full control effect). As to conditions: AR-UAS-bla HEK293, beta-lactamase ratio, agonist 16 h; stronger effect = higher value. The method, boiled down:
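Stimulation of an AR-responsive β-lactamase reporter in GripTite HEK293 cells was measured after 16 h compound exposure at 37 °C, via CCF4 fluorescence after 2 h RT. EC50 from Hill fits, normalized to R1881 at 30 nM.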
A general note: qHTS replaces the single test concentration by a dilution series.

The target is the same in test [2]. Kind of test: qHTS assay for small molecule antagonists of androgen receptor signaling (AID 588516; active = well fitted curve in the direction sought with a large enough effect in the signal ratio, with a control signal flat, not every such curve was filed as active; the % refers to the signal ratio; note: % is set by controls: 0 for no effect and ±100 for the full control effect). Summed up: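 AR-UAS-bla GripTite HEK 293 cells (2000/well) treated with compound titrations plus 10 nM R1881 for 16 h at 37C. Beta-lactamase read by CCF4 FRET (460/530 nm); IC50 from Hill fits, normalized to R1881 and DMSO control wells.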
The target of test [3] is Bile acid receptor (Homo sapiens) (UniProt Q96RI1). The test is described as follows: qHTS assay for small molecule antagonists of farnesoid X receptor signaling (AID 588526; calls by dose curve; note: % is set by controls: 0 for no effect and ±100 for the full control effect). The method, boiled down: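 Antagonist mode: titrated compounds tested against chenodeoxycholic acid stimulation (normalized to 50 uM CDCA and DMSO) in GeneBLAzer HEK293T cells for 16 h. Beta-lactamase read by CCF4 fluorescence; IC50 from Hill fits.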

Test [4] shares this target. Kind of test: qHTS assay for small molecule agonists of farnesoid X receptor signaling (AID 588527; calls by dose curve;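 note: series mostly up to about 77 µM; 0% = vehicle basal and 100% = reference agonist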). The settings on record: HEK293T FXR-UAS-bla, beta-lactamase ratio, 16 h; activation: stronger effect = higher value. The method, boiled down: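 FXR-UAS-bla HEK293T cells (10% dialyzed FBS) preincubated 5-7 h at 37 C, then compounds at up to 92 uM for 16 h at 37 C. CCF4 beta-lactamase read-out after 2 h RT. Normalized to chenodeoxycholic acid (100 uM) and DMSO; Hill fit gave EC50 and efficacy.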

Test [5] concerns the target Glucocorticoid receptor (Homo sapiens) (UniProt P04150). Kind of test: qHTS assay for small molecule agonists of glucocorticoid receptor signaling (AID 588532; active = well fitted curve in the direction sought with a large enough effect in the signal ratio, with a control signal flat; the % refers to the signal ratio;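 note: 100% = dexamethasone at 0.1 µM and 0% = DMSO only wells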). As to conditions: HeLa MMTV-bla, beta-lactamase ratio, agonist, 18 h; activation: stronger effect = higher value, percent of dexamethasone control, DMSO zero. The method, boiled down:
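MMTV-bla HeLa beta-lactamase reporter cells in 1% charcoal/dextran FBS medium, compounds up to 92 uM for 18 h at 37 C, CCF4 readout; normalized to 0.1 uM dexamethasone (100%), EC50 and efficacy from Hill fits.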

Test [6] can be described thus: qHTS assay for small molecule antagonists of peroxisome proliferator-activated receptor delta signaling (AID 588535; active = well fitted inhibition curve with a large enough effect in the signal ratio, with a control signal flat, not every such curve was filed as active; the % refers to the signal ratio;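 for max response: cells co-treated with a PPAR-delta agonist as stimulator during compound exposure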). As to conditions: HEK293T PPARd-UAS-bla, beta-lactamase FRET ratio, 18 h; 460 nm channel. Summed up: (§1)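 Fluorescence from CCF4-loaded GeneBLAzer PPAR-delta-UAS-bla HEK293T cells (2 hrs RT loading) quantified reporter inhibition after an 18 hr, 37 C compound exposure across a titration.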

The target in test [7] is Peroxisome proliferator-activated receptor delta (Homo sapiens) (UniProt Q03181). The description is as above. Summed up:
as §1

Test [8] can be described thus: qHTS assay for small molecule activators of the nuclear factor-kappa B (NF-kB) signaling pathway (AID 651749; active = well fitted activation curve with a large enough effect in the signal ratio; the % refers to the signal ratio; note: series mostly up to about 77 µM; % of control where 0% means no effect). The settings on record: NF-kB-bla ME-180 cells, beta-lactamase FRET ratio, 16 h; activation: stronger effect = higher value. Summed up: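 In this qHTS format, compounds acting as activators increase NF-kB-driven beta-lactamase in ME-180 cells, measured as disrupted FRET after 16 hr exposure at 37C and 5% CO2.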

Test [9] deals with Nuclear receptor subfamily 1 group I member 2 (Rattus norvegicus) (UniProt Q9R1A7). The test is described as follows: qHTS assay for small molecule activators of the rat pregnane X receptor (rPXR) signaling pathway (AID 651751; call rule not given here; note: 0% is about no effect). As to conditions: rPXR reporter cells, luciferase (One-Glo), 24 h.
Test [10] can be described thus: qHTS assay for small molecule activators of the human pregnane X receptor (PXR) signaling pathway (AID 720659; call rule not given here; note: 0% is about no effect).
For test [11], the target named is Cytochrome P450 3A4 (Homo sapiens) (UniProt P08684). The test is described as follows: qHTS Assay for Inhibitors and Substrates of Cytochrome P450 3A4 (AID 884). Note: nearly all actives have a fitted effect of over 50% in size. Note: potency is the fitted concentration of half-maximal effect. The method, boiled down: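 Luminescent readout of luciferin produced by CYP3A4 (20 nM) dealkylation of Luciferin-PPXE, 25 uM (its KM). NADPH-driven reaction ran 60 min at RT after 10 min compound preincubation; data scaled to 57 uM ketoconazole as 100% inhibition.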

Test [12] shares this target. Kind of test: qHTS Assay for Activators of Cytochrome P450 3A4 (AID 885). Note: nearly all actives have a fitted effect of over 65% in size. Summed up: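 Human CYP3A4 dealkylates Luciferin-PPXE to luciferin, which luciferase detection converts to light. Substrate was at its KM (25uM), buffer 200mM KPO4, reaction 60 min at RT.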
Test [13] concerns the target DNA dC->dU-editing enzyme APOBEC-3G (Homo sapiens) (UniProt Q9HC16). The test is described as follows: qHTS for inhibitors of Vif-A3G interactions: Validation (AID 588379). Note: 0% is about no effect. The method, boiled down: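 Yellow fluorescence (Ex 488, Em 500-530) of Vif-coexpressing HeLa A3G-eYFP cells, scanned by Acumen cytometer, reports blocked A3G degradation. Cells plated at 700/well overnight at 37 deg C before compound addition, then a further overnight compound incubation at 37 deg C.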

For test [14], the target named is Vitamin D3 receptor (Homo sapiens) (UniProt P11473). Kind of test: qHTS assay for small molecule agonists of vitamin D receptor signaling (AID 588543; calls by dose curve;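 note: 0% = DMSO basal and 100% = reference agonist control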). The method, boiled down: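 VDR-UAS-bla HEK293T cells, 2000/well, 2% charcoal-stripped FBS; compound titration 16 h at 37 C; CCF4 beta-lactamase ratio read. Normalized to 50 nM 1-alpha,25-dihydroxyvitamin D3 (100%) and DMSO; Hill fit gives EC50, efficacy.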

Test [15] in a line: qHTS assay for small molecule agonists of the antioxidant response element (ARE) signaling pathway (AID 651741; active = well fitted activation curve with a large enough effect in the signal ratio; the % refers to the signal ratio; note: % of control where 0% means no effect). The method, boiled down: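 Stably integrated ARE-beta-lactamase reporter HepG2 cells; 16 h compound incubation, 37 C; LiveBLAzer FRET substrate 2 h at room temperature; fluorescence intensity.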
The nature of test [16]: Confirmation and Secondary Assay for Modulators of Hemoglobin Beta Chain Splicing at IVS2 654 locus (AID 910).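 Note: HeLa cells stably carrying EGFP split by mutant beta-globin IVS2-654 intron; % of control where 0% means no effect.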 Summed up:
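HeLa cells stably expressing EGFP interrupted by β-globin IVS2-654 intron, seeded overnight in Opti-MEM/2% FCS, then treated 2 days at 37 °C. Restored splicing read as total peak GFP intensity per well by laser scanning cytometry (488 nm excitation, 500–520 nm emission); 500 nM antisense PNA as control.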

Test [17] in a line: Confirmation and Secondary Assay for Modulators of Hemoglobin Beta Chain Splicing at IVS2 705 locus (AID 930).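 Note: HeLa cells stably expressing the EGFP-705 splicing reporter; GFP fluorescence per well restored by corrected splicing of the IVS2-705 intron in EGFP; series mostly up to about 46 µM; % of control where 0% means no effect.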 The method, boiled down:
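HeLa IVS2-705 EGFP reporter cells, 500/well, compound 2 d at 37C; correct splicing yields fluorescent EGFP. Control: 500 nM antisense PNA. Read-out: total peak GFP intensity.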

Several values for one entry are separate records, joined by “and”; a condition that tells them apart may be missing. Identical values can stand only once. Results filed as inconclusive are left out. Activity calls are given as the source filed them. Unless noted, calls come from the whole dose curve; as a rule, active = well fitted curve in the direction sought with a large enough effect; inconclusive = small, poorly fitted or top-dose-only effect, or another doubt; inactive = no such curve, though single readings can be large; an effect the other way counts as inactive or inconclusive.

Nuclear receptor subfamily 1 group I member 2 (Rattus norvegicus), sequence (Q9R1A7 whole entry, looked up): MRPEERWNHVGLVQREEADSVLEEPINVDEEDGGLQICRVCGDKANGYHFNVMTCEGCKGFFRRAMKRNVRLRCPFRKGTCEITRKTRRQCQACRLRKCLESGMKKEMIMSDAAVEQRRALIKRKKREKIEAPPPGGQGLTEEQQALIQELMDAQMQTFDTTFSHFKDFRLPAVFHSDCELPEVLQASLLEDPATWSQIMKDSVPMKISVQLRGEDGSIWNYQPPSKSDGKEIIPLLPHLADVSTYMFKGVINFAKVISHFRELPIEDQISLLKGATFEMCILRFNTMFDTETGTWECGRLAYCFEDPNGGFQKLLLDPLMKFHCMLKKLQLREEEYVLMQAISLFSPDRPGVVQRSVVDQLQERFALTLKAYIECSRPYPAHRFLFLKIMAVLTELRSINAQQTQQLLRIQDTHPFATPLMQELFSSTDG
Bile acid receptor (Homo sapiens), sequence (Q96RI1 whole entry, looked up): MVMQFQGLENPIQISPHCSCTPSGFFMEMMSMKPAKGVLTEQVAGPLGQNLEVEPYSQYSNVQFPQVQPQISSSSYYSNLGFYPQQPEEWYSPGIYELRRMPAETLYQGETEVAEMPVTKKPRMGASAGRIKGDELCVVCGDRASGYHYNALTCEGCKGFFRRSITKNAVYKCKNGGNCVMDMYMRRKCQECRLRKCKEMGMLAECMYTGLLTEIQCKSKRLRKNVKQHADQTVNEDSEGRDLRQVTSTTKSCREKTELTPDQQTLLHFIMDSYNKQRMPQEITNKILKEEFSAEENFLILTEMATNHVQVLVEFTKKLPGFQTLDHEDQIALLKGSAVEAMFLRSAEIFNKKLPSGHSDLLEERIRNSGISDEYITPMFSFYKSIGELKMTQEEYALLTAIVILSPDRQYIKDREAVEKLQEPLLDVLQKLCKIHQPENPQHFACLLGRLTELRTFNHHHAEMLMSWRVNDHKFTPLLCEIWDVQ
DNA dC->dU-editing enzyme APOBEC-3G (Homo sapiens), sequence (Q9HC16 whole entry, looked up): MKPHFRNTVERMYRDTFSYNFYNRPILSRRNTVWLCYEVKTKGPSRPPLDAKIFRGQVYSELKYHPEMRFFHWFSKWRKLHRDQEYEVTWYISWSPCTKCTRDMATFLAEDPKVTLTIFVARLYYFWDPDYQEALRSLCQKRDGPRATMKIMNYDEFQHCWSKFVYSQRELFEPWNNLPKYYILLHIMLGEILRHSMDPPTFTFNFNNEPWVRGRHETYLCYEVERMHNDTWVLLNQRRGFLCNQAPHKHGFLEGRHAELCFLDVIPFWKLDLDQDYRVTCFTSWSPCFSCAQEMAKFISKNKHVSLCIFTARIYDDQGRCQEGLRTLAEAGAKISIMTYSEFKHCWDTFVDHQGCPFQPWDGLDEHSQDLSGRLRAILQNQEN
Cytochrome P450 3A4 (Homo sapiens), sequence (P08684 whole entry, looked up): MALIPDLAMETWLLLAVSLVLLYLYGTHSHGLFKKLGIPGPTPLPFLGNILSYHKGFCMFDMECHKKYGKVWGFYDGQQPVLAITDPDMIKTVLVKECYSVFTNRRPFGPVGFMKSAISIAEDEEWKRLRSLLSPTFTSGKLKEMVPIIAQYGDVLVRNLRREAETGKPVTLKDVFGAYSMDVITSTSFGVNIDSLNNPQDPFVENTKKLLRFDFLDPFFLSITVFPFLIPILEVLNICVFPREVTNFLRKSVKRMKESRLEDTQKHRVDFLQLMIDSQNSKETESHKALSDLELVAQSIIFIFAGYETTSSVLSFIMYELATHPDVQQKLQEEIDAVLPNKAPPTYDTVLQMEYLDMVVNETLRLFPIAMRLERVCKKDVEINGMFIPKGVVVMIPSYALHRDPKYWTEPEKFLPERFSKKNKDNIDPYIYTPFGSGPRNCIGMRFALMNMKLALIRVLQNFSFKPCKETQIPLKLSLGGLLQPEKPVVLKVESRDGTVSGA
Glucocorticoid receptor (Homo sapiens), sequence (P04150 whole entry, looked up): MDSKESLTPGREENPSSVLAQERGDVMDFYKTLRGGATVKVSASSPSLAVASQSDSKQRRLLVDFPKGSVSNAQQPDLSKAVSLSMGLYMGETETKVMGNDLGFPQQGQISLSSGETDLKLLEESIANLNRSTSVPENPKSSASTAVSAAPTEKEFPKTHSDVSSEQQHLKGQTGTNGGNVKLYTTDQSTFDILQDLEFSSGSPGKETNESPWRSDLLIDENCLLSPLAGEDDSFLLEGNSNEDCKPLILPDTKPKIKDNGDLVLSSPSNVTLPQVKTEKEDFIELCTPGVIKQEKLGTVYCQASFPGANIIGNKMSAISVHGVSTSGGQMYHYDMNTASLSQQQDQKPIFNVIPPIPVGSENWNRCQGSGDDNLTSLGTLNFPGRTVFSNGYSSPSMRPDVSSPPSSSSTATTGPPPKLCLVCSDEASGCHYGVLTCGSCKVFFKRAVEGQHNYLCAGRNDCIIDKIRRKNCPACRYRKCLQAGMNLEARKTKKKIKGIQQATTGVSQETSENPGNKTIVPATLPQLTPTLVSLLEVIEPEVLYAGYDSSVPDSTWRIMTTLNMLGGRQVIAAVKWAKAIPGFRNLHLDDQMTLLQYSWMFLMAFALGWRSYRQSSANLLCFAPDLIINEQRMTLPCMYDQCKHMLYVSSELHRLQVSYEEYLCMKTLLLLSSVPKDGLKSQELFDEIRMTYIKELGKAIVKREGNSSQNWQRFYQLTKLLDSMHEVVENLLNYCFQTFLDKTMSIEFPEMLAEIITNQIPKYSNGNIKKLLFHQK
Androgen receptor (Homo sapiens), sequence (P10275 whole entry, looked up): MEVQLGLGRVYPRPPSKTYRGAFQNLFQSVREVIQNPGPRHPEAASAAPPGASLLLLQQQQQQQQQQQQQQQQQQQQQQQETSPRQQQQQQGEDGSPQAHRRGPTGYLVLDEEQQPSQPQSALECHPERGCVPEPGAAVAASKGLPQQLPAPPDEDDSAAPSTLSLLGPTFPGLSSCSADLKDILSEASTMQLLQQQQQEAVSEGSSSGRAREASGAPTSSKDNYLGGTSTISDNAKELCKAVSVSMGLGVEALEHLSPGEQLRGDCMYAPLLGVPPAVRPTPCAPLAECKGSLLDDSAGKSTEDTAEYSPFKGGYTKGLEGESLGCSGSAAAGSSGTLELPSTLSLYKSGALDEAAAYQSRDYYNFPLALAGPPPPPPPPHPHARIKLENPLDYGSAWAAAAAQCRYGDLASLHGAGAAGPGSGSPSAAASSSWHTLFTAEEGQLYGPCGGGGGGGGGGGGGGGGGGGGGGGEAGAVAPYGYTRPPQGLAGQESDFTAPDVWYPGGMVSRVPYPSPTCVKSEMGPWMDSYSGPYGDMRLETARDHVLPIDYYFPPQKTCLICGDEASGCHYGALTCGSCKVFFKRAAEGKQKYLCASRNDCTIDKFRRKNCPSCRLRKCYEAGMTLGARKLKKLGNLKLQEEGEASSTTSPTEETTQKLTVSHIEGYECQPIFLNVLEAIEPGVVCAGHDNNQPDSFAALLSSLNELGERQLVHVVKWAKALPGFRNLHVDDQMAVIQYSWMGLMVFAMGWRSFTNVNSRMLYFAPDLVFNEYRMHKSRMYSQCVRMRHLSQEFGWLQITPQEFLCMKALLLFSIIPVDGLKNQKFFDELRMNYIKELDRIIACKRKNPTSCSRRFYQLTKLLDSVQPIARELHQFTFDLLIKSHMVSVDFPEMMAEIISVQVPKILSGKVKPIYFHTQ
Peroxisome proliferator-activated receptor delta (Homo sapiens), sequence (Q03181 whole entry, looked up): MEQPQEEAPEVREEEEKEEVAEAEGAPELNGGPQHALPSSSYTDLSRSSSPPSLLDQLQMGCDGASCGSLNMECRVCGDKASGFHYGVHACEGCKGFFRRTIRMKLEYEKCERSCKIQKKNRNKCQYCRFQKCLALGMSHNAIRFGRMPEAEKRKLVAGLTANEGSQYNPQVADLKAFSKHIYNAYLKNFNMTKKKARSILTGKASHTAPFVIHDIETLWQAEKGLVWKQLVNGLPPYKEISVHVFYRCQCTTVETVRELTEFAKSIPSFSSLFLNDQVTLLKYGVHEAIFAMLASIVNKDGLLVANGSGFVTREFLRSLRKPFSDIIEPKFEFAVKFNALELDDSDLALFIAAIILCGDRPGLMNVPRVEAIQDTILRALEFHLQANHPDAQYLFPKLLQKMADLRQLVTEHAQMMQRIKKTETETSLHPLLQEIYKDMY
Vitamin D3 receptor (Homo sapiens), sequence (P11473 whole entry, looked up): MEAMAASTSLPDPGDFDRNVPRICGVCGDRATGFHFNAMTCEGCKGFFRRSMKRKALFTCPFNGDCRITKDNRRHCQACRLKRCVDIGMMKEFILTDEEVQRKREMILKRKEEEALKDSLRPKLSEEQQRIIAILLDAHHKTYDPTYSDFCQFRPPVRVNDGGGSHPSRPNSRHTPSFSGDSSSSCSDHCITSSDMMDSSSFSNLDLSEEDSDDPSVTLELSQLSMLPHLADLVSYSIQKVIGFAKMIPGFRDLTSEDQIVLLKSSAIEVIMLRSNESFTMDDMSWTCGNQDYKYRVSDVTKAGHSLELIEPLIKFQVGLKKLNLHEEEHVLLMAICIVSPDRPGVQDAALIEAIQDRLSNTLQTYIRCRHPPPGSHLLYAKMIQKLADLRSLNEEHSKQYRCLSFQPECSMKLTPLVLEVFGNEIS

As to `O=[As](O)(O)O`, the activation in [1] was -0.986% (inactive); in [4] it was -0.515% (inactive); in test [5], -5.56% (inactive); in test [8] it was -0.92% (inactive). Besides, the Potency entry in test [2], in test [3] and in [7] was “inactive” each time. Further, the figures for the max response in test [6] and in test [9] were 6.63% and -1.48% (inactive), respectively. In addition, in test [10], the molecule was classed as inactive.

With `c1cc2c(cc1[C@H]1OC[C@@H]3[C@H]1CO[C@H]3c1ccc3c(c1)OCO3)OCO2`, in test [11], the Potency is 794 nM (active). Moreover, in [12], the Potency result was “inactive”. For the same molecule, the molecule was called inactive in test [13].

Consider `C[C@]12[C@H](O)CC3C(CC[C@@H]4C[C@@H](O)CC[C@]34C)[C@@]1(O)CC[C@@H]2C1=CC(=O)OC1` (some centres not stated), for which, in test [11], the Potency result is “inactive”. Moreover, the call in [13] was inactive.

Regarding `C/C(=N\C(N)=O)N(C)Cc1ccc(Cl)nc1`, the activation is -2.44% (inactive) in test [1], 2.77% (inactive) in [4], -1.3% (inactive) in [5] and -1.01% (inactive) in [8]. Further, the Potency entry in [2], in test [3] and in [7] was “inactive” in each case. Besides, the max response in [6] is 39.3%; in test [9], 2.68% (inactive). The result in [14] and in [10] was inactive.

`COc1nc(C)nc(NC(=O)NS(=O)(=O)c2ccccc2CCC(F)(F)F)n1`: the activation in test [1] was 6.02% (inactive); in test [4], 1.64% (inactive); in [5], -2.83% (inactive); in test [8] it was -0.385% (inactive). Further, the Potency result in test [2], in test [3], in test [7] and in test [15] was “inactive” throughout. Also, the max response in test [6] is 34.6%; in test [9], 1.14% (inactive). Also, in test [10], the molecule was classed as inactive.

For `COc1cc2c(cc1OC)-c1c(OC)c(OC)c(CO)c3c1C(C2)N(C)CC3` (configuration not stated), the Potency in test [11] was 31600 nM (active). For the same molecule, in test [12], the Potency entry is “inactive”. In addition, in [13], the result was inactive.

In the case of `COC(C)C(O)(C(=O)OC1=CCN2CC[C@H](O)[C@H]12)C(C)C` (some centres not stated), the Potency entry in test [12] is “inactive”. In addition, the result in [13] was inactive.

`COc1ccc(CC2NCC(O)C2OC(C)=O)cc1` (configuration not stated): the Potency result in test [11] is “inactive”. The call in [13] was inactive.

In the case of `CN1Cc2c(ccc3c2OCO3)C2C(O)Cc3cc4c(cc3C21)OCO4` (configuration not stated), the Potency in [11] is 12.6 µM (active) and 5.01 µM (active). Besides, the Potency result in test [12] and in [16] was “inactive” throughout. Besides, the outcome in test [17] and in test [13] was inactive.

As for `CC1CCC2C(C)C(=O)OC3OC4(C)CCC1C32OO4` (configuration not stated), in test [13], the result was inactive.

On to `COc1ccc2c(c1OC)C(=O)O[C@@H]2C1c2cc3c(cc2CCN1C)OCO3` (some centres not stated), for which the molecule was called inactive in test [13].

Consider `O=CN1CC2CC(C1)c1cccc(=O)n1C2` (configuration not stated), for which, in [11], the Potency result was “inactive”. In test [13], the result was inactive.

`CC1=CC(=O)C2=C(C)C[C@H](O)[C@H]3[C@H](C)C(=O)O[C@@H]3C12` (some centres not stated): the Potency result in [11] is “inactive”. For the same molecule, the molecule was classed as inactive in [13].

Consider `COc1ccc(CC2c3cc(OC)c(OC)cc3CCN2C)cc1OC` (configuration not stated), for which the Potency result in test [11] is “inactive”. Moreover, the call in [13] was inactive.
